Assay results: PubChem BioAssay (Tox21)
Where “and” joins values, the source holds several entries; their conditions need not be identical. Equal entries are not always repeated. Records with an inconclusive call do not appear. Calls of active or inactive are those of the source. Unless noted, calls come from the whole dose curve; as a rule, active = well fitted curve in the direction sought with a large enough effect in the repeat runs; inconclusive = weak or mixed curves; inactive = no such curve, though single readings can be large; an effect the other way counts as inactive or inconclusive.

Tests used:
[1] = qHTS assay to identify small molecule antagonists of the estrogen related receptor (ERR) signaling pathway from Tox21 library - cell viability counter screen (AID 1224834); note: nearly all actives have a fitted effect of over 30% in size
How it was run: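 CellTiter-Fluor fluorescence, read after 30 min at 37 C, measures viability of ERR cells. Cells plated at 2,000/well and incubated 6 h before pin-tool compound addition, then exposed 17.5 hours at 37 C.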

[2] = target: Luciferin 4-monooxygenase (Photinus pyralis) (UniProt P08659); assay: qHTS assay to identify small molecule inhibitors of firefly luciferase (AID 1224835); note: series mostly up to about 120 µM; nearly all actives have a fitted effect of over 25% in size
Sequence of Luciferin 4-monooxygenase (Photinus pyralis) (P08659 whole entry, looked up): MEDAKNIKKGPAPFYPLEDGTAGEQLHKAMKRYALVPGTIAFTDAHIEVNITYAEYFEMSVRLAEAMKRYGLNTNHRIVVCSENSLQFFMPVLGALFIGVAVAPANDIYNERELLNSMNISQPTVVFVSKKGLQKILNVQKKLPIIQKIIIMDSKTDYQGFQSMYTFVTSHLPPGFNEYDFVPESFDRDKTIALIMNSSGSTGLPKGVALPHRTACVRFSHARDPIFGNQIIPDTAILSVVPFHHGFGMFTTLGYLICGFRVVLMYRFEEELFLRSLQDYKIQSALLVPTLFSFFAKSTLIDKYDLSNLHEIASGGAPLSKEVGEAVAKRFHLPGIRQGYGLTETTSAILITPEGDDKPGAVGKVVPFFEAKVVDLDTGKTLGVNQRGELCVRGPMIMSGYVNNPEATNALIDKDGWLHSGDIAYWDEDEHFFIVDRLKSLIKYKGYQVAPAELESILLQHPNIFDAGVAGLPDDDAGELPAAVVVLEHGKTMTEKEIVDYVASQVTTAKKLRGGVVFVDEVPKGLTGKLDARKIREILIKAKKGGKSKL
How it was run: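 Biochemical qHTS: compounds run as interplate titrations against purified firefly enzyme, with D-luciferin and ATP each at its KM concentration. Light output recorded by CCD imaging.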

[3] = qHTS assay to identify small molecule agonists of the constitutive androstane receptor (CAR) signaling pathway - cell viability counter screen (AID 1224836); note: series mostly up to about 92 µM; nearly all actives have a fitted effect of over 45% in size
How it was run: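 HepG2 cells stably carrying hCAR and a CYP2B6-2.2kb reporter; 15-concentration compounds plus PK11195 (final 0.75 uM), 23 hr at 37 C/5% CO2. Viability read by CellTiter-Fluor fluorescence.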

[4] = qHTS assay to identify small molecule antagonists of the constitutive androstane receptor (CAR) signaling pathway - cell viability counter screen (AID 1224837); note: series mostly up to about 92 µM; nearly all actives have a fitted effect of over 45% in size
How it was run: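 Cytotoxicity counter-screen: CellTiter-Fluor fluorescence after 23 h compound exposure (15-point qHTS) in double-stable HepG2-CYP2B6-hCAR cells, with 50 nM CITCO added.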

[5] = target: Nuclear receptor subfamily 1 group I member 3 (Homo sapiens) (UniProt Q14994); assay: qHTS assay to identify small molecule antagonists of the constitutive androstane receptor (CAR) signaling pathway (AID 1224838);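 note: HepG2 cells stably expressing hCAR with CYP2B6 luciferase reporter stimulated by CITCO; nearly all actives have a fitted effect of over 40% in size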
Sequence of Nuclear receptor subfamily 1 group I member 3 (Homo sapiens) (Q14994 whole entry, looked up): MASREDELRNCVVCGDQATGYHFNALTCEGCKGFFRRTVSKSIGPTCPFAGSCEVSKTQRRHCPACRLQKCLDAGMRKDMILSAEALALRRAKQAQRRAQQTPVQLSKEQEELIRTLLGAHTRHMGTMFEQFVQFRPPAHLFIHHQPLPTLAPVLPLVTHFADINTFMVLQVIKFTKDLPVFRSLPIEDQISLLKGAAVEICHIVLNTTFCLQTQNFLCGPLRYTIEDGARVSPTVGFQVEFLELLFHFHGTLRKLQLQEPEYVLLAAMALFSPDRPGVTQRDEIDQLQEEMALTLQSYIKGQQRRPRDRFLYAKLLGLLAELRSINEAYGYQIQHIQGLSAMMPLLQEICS
How it was run: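 Antagonism measured as luciferase signal (ONE-Glo, 30 min, room temperature) in CAR-stimulated cells: HepG2-CYP2B6-hCAR double-stable line exposed 24 hr at 37 C to compound in a 15-point series plus 50 nM CITCO.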

[6] = target: Nuclear receptor subfamily 1 group I member 3 (Homo sapiens) (UniProt Q14994); assay: qHTS assay to identify small molecule agonists of the constitutive androstane receptor (CAR) signaling pathway (AID 1224839); note: nearly all actives have a fitted effect of over 15% in size; note: potency is the fitted concentration of half-maximal effect;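 for activation: HepG2 cells stably carrying human CAR and a CYP2B6 luciferase reporter; series mostly up to about 92 µM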
How it was run: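 HepG2 cells stably co-transfected with hCAR and a CYP2B6-2.2kb luciferase reporter; compounds at 15 concentrations with 0.75 uM PK11195 present. After 24 hr at 37 C, luciferase read by ONE-Glo luminescence.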

[7] = qHTS assay to identify small molecule antagonists of the estrogen related receptor signaling pathway with the pleiotropic PPARgamma coactivator (PGC) from Tox21 10K library - cell viability counter screen (AID 1224840; active = well fitted cell-killing curve with a large enough effect in the repeat runs, not every such curve was filed as active; note: nearly all actives have a fitted effect of over 40% in size)
How it was run: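 Counter-screen for cytotoxicity: after 17.5 h compound exposure at 37 C, CellTiter-Fluor reagent added to PGC/ERR cells for 30 min and fluorescence read. Cells were seeded at 2,000 per well 6 h before dosing.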

[8] = qHTS assay to identify small molecule antagonists of the estrogen related receptor signaling pathway with the pleiotropic PPARgamma coactivator (PGC) from Tox21 10K library (AID 1224841; call rule not given here; note: actives are mostly falling curves and most rising ones were filed inactive; nearly all actives have a fitted effect of over 50% in size; note: potency is the fitted concentration of half-maximal effect; for activity, negative = inhibition: series mostly up to about 92 µM)
How it was run: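 Luminescence (One-Glo, 30 min at room temperature) after 18 h compound treatment at 37 C of PGC/ERR reporter cells plated at 2,000 cells/well and settled 6 h beforehand.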

[9] = qHTS assay to identify small molecule agonists of the estrogen related receptor signaling pathway with the pleiotropic PPARgamma coactivator (PGC) from Tox21 10K library (AID 1224842); note: nearly all actives have a fitted effect of over 15% in size
How it was run: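 PGC/ERR reporter cell line, 2,000 cells per well, incubated 6 h at 37 C before 23 nL compound in DMSO was added. After 18 h at 37 C, One-Glo luminescence read following 30 min at room temperature.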

[10] = target: Thyrotropin receptor (Homo sapiens) (UniProt P16473); assay: qHTS assay to identify small molecule agonists of the thyroid stimulating hormone receptor (TSHR) signaling pathway (AID 1224843; calls by dose curve; note: nearly all actives have a fitted effect of over 45% in size)
Sequence of Thyrotropin receptor (Homo sapiens) (P16473 whole entry, looked up): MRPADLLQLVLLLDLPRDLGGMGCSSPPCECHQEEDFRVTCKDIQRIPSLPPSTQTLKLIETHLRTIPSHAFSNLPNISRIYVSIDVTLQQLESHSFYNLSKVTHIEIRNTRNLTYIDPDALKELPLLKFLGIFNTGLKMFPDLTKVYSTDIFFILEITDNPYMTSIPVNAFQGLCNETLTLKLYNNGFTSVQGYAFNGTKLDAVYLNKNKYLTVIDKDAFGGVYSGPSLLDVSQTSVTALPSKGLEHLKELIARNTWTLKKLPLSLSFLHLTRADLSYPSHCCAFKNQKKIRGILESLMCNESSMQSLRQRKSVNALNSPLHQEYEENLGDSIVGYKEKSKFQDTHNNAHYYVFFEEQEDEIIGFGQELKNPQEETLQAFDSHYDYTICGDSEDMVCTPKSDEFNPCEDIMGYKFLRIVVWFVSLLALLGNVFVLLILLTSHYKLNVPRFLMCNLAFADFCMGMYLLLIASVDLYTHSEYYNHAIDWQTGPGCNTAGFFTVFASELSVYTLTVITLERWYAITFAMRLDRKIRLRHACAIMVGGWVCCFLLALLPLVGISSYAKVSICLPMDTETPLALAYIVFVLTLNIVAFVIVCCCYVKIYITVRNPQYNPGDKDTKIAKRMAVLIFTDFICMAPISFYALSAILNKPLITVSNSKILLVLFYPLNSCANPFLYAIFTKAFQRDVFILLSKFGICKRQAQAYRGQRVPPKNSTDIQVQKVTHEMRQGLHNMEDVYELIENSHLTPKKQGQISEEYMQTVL
How it was run: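 HEK293/TSHR, 800 cells/well; cpd 30 min RT; add cAMP-d2 + anti-cAMP-cryptate, 1 h RT; fluorescence read on plate reader. 15-pt titration, n=3.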
% is set by controls: 0 for no effect and ±100 for the full control effect.

N=C(N)c1ccc2cc(OC(=O)c3ccc(N=C(N)N)cc3)ccc2c1
inactive: Potency [1] | Potency [2] | Potency [3] | Potency [4] | Potency [5] | Potency [6] | Potency [7] | Potency [8] | outcome [9]

Cc1ccc(C#N)cc1
inactive: Potency [1] | Potency [2] | Potency [3] | Potency [4] | Potency [5] | Potency [6] | Potency [7] | Potency [8] | outcome [9] | Potency [10]

COC(=O)NN
inactive: Potency [1] | Potency [2] | Potency [3] | Potency [4] | Potency [5] | Potency [6] | Potency [7] | Potency [8] | outcome [9] | Potency [10]

CCCCCCOC(=O)CCCCC(=O)OCCCCCC
inactive: Potency [1] | Potency [2] | Potency [3] | Potency [4] | Potency [5] | Potency [6] | Potency [7] | Potency [8] | outcome [9]

NS(=O)(=O)c1cc(C(=O)NN2C[C@H]3[C@H]4CCC(C4)[C@H]3C2)ccc1Cl
inactive: Potency [1] | Potency [2] | Potency [3] | Potency [4] | Potency [5] | Potency [6] | Potency [7] | Potency [8] | outcome [9] | Potency [10]

NC(=O)c1ccc(N)cc1
inactive: Potency [1] | Potency [2] | Potency [3] | Potency [4] | Potency [5] | Potency [6] | Potency [7] | Potency [8] | outcome [9]

FC(F)OC(Cl)C(F)(F)F (configuration not stated)
inactive: Potency [1] | Potency [2] | Potency [3] | Potency [4] | Potency [5] | Potency [6] | Potency [7] | Potency [8]

CCOC(=O)CCC(C)=O
inactive: Potency [1] | Potency [2] | Potency [3] | Potency [4] | Potency [5] | Potency [6] | Potency [7] | Potency [8]

O=[N+]([O-])c1ccc(F)cc1F
inactive: Potency [1] | Potency [2] | Potency [3] | Potency [4] | Potency [5] | Potency [6] | Potency [7] | Potency [8]

N[C@@H](C(=O)N[C@@H]1C(=O)N2C(C(=O)O)=C(Cl)CS[C@H]12)c1ccccc1
inactive: viability change, negative = cytotoxic [1] 3.31% [at 8.39 µM] | activity change, negative = inhibition [2] -5.09% [at 10.5 µM] | viability change, negative = cytotoxic [3] 0.971% [at 8.39 µM] | activity change, negative = cytotoxicity [4] 8.33% [at 8.39 µM] | activity, negative = inhibition [5] -13.2% [at 8.39 µM] | activation [6] -1.38% [at 8.39 µM] | viability change, negative = cytotoxic [7] 10.3% [at 8.39 µM] | activity, negative = inhibition [8] -0.314% [at 8.39 µM] | activation [9] -0.0958% [at 8.39 µM] | activation [10] -0.277% [at 8.39 µM]

CO[Si](CCCOCC1CO1)(OC)OC (configuration not stated)
inactive: Potency [1] | Potency [2] | Potency [3] | Potency [4] | Potency [5] | Potency [6]

COC(=O)c1c(Cl)c(Cl)c(C(=O)OC)c(Cl)c1Cl
active: Potency [6] 54.5 µM and 8.63 µM
inactive: Potency [1] | Potency [2] | Potency [3] | Potency [4] | Potency [5] | Potency [7] | Potency [8]

CCSC(=O)N(CC(C)C)CC(C)C
inactive: Potency [1] | Potency [2] | Potency [3] | Potency [4] | Potency [5] | Potency [6] | Potency [7] | Potency [8] | outcome [9]

CC/C=C\CC/C=C/CO
inactive: Potency [1] | Potency [2] | Potency [3] | Potency [4] | Potency [5] | Potency [6] | Potency [7] | Potency [8] | outcome [9]

NS(=O)(=O)c1cc2c(cc1Cl)NC(C1CC3C=CC1C3)NS2(=O)=O (configuration not stated)
inactive: Potency [1] | Potency [2] | Potency [3] | Potency [4] | Potency [5] | Potency [6]

Cc1nc2c([nH]1)c(=O)n(C)c(=O)n2Cc1ccco1
inactive: Potency [1] | Potency [2] | Potency [3] | Potency [4] | Potency [5] | Potency [6] | Potency [7]

CCCc1cc(C(N)=S)ccn1
inactive: Potency [1] | Potency [2] | Potency [3] | Potency [4] | Potency [5] | Potency [6] | Potency [7] | Potency [8] | outcome [9] | Potency [10]

CCS(=O)(=O)c1ccc(OC)c(C(=O)OC)c1
inactive: Potency [1] | Potency [2] | Potency [3] | Potency [4] | Potency [5] | Potency [6] | Potency [7] | Potency [8] | outcome [9]

OC1CCCCC1c1ccccc1 (configuration not stated)
inactive: Potency [1] | Potency [2] | Potency [3] | Potency [4] | Potency [5] | Potency [6] | Potency [7] | Potency [8] | outcome [9] | Potency [10]

O=Cc1cccc([N+](=O)[O-])c1
inactive: Potency [1] | Potency [2] | Potency [3] | Potency [4] | Potency [5] | Potency [6] | Potency [7] | outcome [9]
active: Potency [8] 24.2 µM

COC(=O)c1ccc(C)cc1C1=NC(C)(C(C)C)C(=O)N1 (configuration not stated)
inactive: Potency [1] | Potency [2] | Potency [3] | Potency [4] | Potency [5] | Potency [6] | Potency [7] | Potency [8] | outcome [9]

C[N+](C)(C)CC(O)CC(=O)[O-] (configuration not stated)
inactive: Potency [1] | Potency [2] | Potency [3] | Potency [4] | Potency [5] | Potency [6] | Potency [7] | Potency [8] | outcome [9] | Potency [10]

CC(=O)CC(C)(C)C1CCCCC1
inactive: Potency [1] | Potency [2] | Potency [3] | Potency [4] | Potency [5] | Potency [6] | Potency [7] | Potency [8] | outcome [9]

Cc1c(O)cccc1O
inactive: Potency [1] | Potency [2] | Potency [3] | Potency [4] | Potency [5] | Potency [6] | Potency [7] | Potency [8] | outcome [9]

OC(CCN1CCCCC1)(c1ccccc1)C1CC2C=CC1C2 (configuration not stated)
inactive: Potency [1] | Potency [2] | Potency [3] | Potency [4] | Potency [5] | Potency [6] | Potency [7]

CCOC(=O)[C@H](CCc1ccccc1)N[C@@H](C)C(=O)N1[C@H](C(=O)O)C[C@@H]2CCC[C@@H]21
inactive: Potency [1] | Potency [2] | Potency [3] | Potency [4] | Potency [5] | Potency [6] | Potency [7] | Potency [8] | outcome [9] | Potency [10]

CN1CCN(c2cc3c(cc2F)c(=O)c(C(=O)O)cn3-c2ccc(F)cc2)CC1
inactive: Potency [1] | Potency [2] | Potency [3] | Potency [4] | Potency [5] | Potency [6] | Potency [7] | Potency [8] | outcome [9]
